From paper PMC7862700, “An all-to-all approach to the identification of sequence-specific readers for epigenetic DNA modifications on cytosine”

Key:
Experiment in all cases: DAPPL (digital affinity profiling via proximity ligation, sequencing); 10 mM Tris-HCl pH 7.5, 50 mM NaCl, 1 mM DTT, 4% glycerol, room temperature, 30 min; GST-TFs on glutathione beads, 16-mer random dsDNA library, 0.1% formaldehyde crosslink after washing; high values mean tight binding
Conditions in all cases: protein: recombinant; tags: N-terminal GST; dsDNA, one strand shown
[1] = biological target: T1, ERF (Homo sapiens, UniProt P50548 1-548)
T1 sequence: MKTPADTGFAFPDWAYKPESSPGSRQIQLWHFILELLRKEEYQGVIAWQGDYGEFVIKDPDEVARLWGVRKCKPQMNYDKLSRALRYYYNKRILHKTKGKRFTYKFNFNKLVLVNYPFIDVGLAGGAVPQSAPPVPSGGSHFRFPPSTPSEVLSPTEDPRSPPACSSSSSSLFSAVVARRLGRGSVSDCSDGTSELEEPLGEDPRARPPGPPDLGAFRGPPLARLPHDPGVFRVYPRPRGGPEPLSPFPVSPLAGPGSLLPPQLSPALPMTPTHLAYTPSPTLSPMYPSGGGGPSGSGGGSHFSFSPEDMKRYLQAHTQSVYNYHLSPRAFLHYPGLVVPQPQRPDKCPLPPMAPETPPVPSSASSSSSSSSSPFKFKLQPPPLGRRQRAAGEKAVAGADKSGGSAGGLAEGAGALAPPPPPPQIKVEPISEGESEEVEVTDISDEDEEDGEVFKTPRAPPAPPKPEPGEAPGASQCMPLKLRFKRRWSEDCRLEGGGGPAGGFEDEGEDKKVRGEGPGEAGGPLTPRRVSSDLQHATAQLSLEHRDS
Outline: (§1)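 GST fusions of human transcription factors were expressed in yeast and captured with glutathione beads. Once given DNA barcodes and pooled alongside a tag-only sample, they were incubated for 30 min at room temperature with 200 nmole of a random double-stranded 16-mer DNA library in Tris/NaCl/DTT/glycerol buffer, then washed, crosslinked (0.1% formaldehyde), proximity-ligated, PCR-amplified and sequenced on an Illumina NextSeq500. The binding signal of each hexamer is its read frequency for a factor divided by its frequency for the tag-only sample.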

[2] = biological target: T2, ETV3L (Homo sapiens, UniProt Q6ZN32 1-361)
T2 sequence: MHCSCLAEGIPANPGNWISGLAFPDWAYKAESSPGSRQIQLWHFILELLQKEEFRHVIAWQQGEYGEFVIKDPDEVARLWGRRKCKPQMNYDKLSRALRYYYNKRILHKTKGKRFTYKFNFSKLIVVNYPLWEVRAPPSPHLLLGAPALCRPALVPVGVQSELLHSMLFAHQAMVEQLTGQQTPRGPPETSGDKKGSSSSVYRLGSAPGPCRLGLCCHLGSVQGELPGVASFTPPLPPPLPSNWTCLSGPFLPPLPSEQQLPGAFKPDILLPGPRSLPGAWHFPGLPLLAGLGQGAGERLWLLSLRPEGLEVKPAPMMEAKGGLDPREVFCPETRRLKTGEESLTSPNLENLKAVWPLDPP
Outline: as §1

[3] = biological target: T3, ETS2 (Homo sapiens, UniProt P15036 1-469)
T3 sequence: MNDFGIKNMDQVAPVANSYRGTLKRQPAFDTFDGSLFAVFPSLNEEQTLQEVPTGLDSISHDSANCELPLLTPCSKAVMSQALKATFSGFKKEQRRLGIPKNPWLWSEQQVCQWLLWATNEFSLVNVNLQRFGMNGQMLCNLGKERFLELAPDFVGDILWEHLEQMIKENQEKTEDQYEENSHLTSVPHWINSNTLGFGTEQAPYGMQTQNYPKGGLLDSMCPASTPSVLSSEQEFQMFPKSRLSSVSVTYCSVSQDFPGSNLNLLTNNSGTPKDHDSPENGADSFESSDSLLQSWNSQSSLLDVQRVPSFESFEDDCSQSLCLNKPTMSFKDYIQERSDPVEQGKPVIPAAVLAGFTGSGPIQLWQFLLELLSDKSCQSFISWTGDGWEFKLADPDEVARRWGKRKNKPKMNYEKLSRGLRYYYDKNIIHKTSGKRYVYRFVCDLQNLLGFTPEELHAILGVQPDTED
Outline: as §1

[4] = biological target: T4, SPDEF (Homo sapiens, UniProt O95238 1-335)
T4 sequence: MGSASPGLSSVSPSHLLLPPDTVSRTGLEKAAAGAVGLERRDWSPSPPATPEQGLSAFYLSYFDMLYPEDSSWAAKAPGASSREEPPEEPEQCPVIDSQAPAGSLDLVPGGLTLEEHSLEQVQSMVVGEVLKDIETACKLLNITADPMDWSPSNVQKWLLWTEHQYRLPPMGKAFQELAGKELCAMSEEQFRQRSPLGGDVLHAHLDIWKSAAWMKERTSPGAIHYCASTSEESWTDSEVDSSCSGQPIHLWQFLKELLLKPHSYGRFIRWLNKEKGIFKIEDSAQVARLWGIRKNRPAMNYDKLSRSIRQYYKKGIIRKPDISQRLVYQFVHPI
Outline: as §1

[5] = biological target: T5, ETV7 (Homo sapiens, UniProt Q9Y603 1-341)
T5 sequence: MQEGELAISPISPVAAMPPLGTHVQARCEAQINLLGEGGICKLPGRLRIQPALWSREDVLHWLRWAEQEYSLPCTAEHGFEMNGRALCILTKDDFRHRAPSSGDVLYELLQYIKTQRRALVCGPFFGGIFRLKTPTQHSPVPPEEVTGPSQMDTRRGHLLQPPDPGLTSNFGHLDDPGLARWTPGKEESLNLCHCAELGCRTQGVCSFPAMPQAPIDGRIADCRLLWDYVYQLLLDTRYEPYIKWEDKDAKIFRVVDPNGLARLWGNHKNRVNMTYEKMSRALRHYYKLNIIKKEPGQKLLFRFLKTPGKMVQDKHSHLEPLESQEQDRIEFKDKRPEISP
Outline: as §1

[6] = biological target: T6, ELF5 (Homo sapiens, UniProt Q9UKW6-2 1-255)
T6 sequence: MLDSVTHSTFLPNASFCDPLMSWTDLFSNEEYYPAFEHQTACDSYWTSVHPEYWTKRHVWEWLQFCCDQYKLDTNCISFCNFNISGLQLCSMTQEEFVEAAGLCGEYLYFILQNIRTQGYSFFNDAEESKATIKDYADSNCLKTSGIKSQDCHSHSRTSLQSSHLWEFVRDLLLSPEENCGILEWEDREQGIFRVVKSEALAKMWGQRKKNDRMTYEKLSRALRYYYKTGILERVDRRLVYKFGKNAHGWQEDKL
Outline: as §1

[7] = biological target: T7, ETV3 (Homo sapiens, UniProt P41162-2 1-143)
T7 sequence: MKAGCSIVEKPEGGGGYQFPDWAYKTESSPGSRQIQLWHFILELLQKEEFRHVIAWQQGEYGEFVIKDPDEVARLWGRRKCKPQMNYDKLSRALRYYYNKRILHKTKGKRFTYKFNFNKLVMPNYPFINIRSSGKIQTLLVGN
Outline: as §1

[8] = biological target: ETV6 (Homo sapiens, UniProt P41212 1-452)
Outline: as §1

Chain of ETV6 (P41212 whole entry): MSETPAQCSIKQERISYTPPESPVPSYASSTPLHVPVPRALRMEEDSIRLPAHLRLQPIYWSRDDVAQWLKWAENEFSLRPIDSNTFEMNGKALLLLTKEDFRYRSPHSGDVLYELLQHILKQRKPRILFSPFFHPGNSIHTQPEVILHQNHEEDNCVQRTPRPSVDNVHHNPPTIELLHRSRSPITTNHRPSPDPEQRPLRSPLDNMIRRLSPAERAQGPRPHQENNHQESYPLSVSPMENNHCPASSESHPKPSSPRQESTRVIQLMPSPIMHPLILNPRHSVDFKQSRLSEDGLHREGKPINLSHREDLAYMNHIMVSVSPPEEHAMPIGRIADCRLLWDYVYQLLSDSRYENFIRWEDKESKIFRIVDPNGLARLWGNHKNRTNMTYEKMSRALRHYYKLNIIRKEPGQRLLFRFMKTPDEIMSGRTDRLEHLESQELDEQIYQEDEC

Row | Sequence | binding signal [1] | binding signal [2] | binding signal [3] | binding signal [4] | binding signal [5] | binding signal [6] | binding signal [7] | binding signal [8]
1 | GTTCCA | 1 fold enrichment (6-mer frequency, TF over GST control) | 1.04 fold enrichment (6-mer frequency, TF over GST control) | 1.13 fold enrichment (6-mer frequency, TF over GST control) | 1.1 fold enrichment (6-mer frequency, TF over GST control) | 1.12 fold enrichment (6-mer frequency, TF over GST control) | 1.07 fold enrichment (6-mer frequency, TF over GST control) | 1.04 fold enrichment (6-mer frequency, TF over GST control) | 1.04 fold enrichment (6-mer frequency, TF over GST control)
2 | TATACC | 1.27 fold enrichment (6-mer frequency, TF over GST control) | 1.15 fold enrichment (6-mer frequency, TF over GST control) | 1.24 fold enrichment (6-mer frequency, TF over GST control) | 1.26 fold enrichment (6-mer frequency, TF over GST control) | 1.15 fold enrichment (6-mer frequency, TF over GST control) | 1.22 fold enrichment (6-mer frequency, TF over GST control) | 1.26 fold enrichment (6-mer frequency, TF over GST control) | 1.21 fold enrichment (6-mer frequency, TF over GST control)
3 | ATACGC | 1.18 fold enrichment (6-mer frequency, TF over GST control) | 1.14 fold enrichment (6-mer frequency, TF over GST control) | 1.11 fold enrichment (6-mer frequency, TF over GST control) | 1.2 fold enrichment (6-mer frequency, TF over GST control) | 1.06 fold enrichment (6-mer frequency, TF over GST control) | 1.11 fold enrichment (6-mer frequency, TF over GST control) | 1.07 fold enrichment (6-mer frequency, TF over GST control) | 1.2 fold enrichment (6-mer frequency, TF over GST control)
4 | CCCTAA | 1.36 fold enrichment (6-mer frequency, TF over GST control) | 1.32 fold enrichment (6-mer frequency, TF over GST control) | 1.15 fold enrichment (6-mer frequency, TF over GST control) | 1.19 fold enrichment (6-mer frequency, TF over GST control) | 1.14 fold enrichment (6-mer frequency, TF over GST control) | 1.19 fold enrichment (6-mer frequency, TF over GST control) | 1.2 fold enrichment (6-mer frequency, TF over GST control) | 1.08 fold enrichment (6-mer frequency, TF over GST control)
5 | CCGTCA | 1.08 fold enrichment (6-mer frequency, TF over GST control) | 1.28 fold enrichment (6-mer frequency, TF over GST control) | 1.28 fold enrichment (6-mer frequency, TF over GST control) | 1.38 fold enrichment (6-mer frequency, TF over GST control) | 1.26 fold enrichment (6-mer frequency, TF over GST control) | 1.22 fold enrichment (6-mer frequency, TF over GST control) | 1.19 fold enrichment (6-mer frequency, TF over GST control) | 1.25 fold enrichment (6-mer frequency, TF over GST control)
6 | CCCACA | 1.12 fold enrichment (6-mer frequency, TF over GST control) | 1.1 fold enrichment (6-mer frequency, TF over GST control) | 1.13 fold enrichment (6-mer frequency, TF over GST control) | 1.22 fold enrichment (6-mer frequency, TF over GST control) | 1.05 fold enrichment (6-mer frequency, TF over GST control) | 1.13 fold enrichment (6-mer frequency, TF over GST control) | 1.1 fold enrichment (6-mer frequency, TF over GST control) | 1.14 fold enrichment (6-mer frequency, TF over GST control)
